Results filed as inconclusive are left out. Where a call stands in place of a potency, no number is given. The source made the active and inactive calls. Calls follow the shape of the dose curve; as a rule, active = well fitted curve in the direction sought with a large enough effect; inconclusive = small, poorly fitted or top-dose-only effect, or another doubt; inactive = no such curve, though single readings can be large; an effect the other way counts as inactive or inconclusive.
Legend:
[1] = Quantitative High-Throughput drug screen in 47 multiple myeloma cell lines against the NCATS MIPE library collection: PCM6_Riken cell viability assay (AID 1919870); conditions: CellTiter-Glo ATP, 48 h; series mostly up to 45.8 µM; also: nearly all actives have a fitted effect of over 30% in size; also: potency is read from the fitted curve at half-maximal effect
In short: (§1)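 Plated at 500 cells per well, myeloma lines received MIPE 4.0 compounds by pin tool. Following 48 h culture at 37 °C, CellTiter-Glo luminescence gave viability relative to DMSO and media-only controls.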

[2] = Quantitative High-Throughput drug screen in 47 multiple myeloma cell lines against the NCATS MIPE library collection: OPM2_DSMZ cell viability assay (AID 1919872); conditions: OPM2 myeloma viability, CellTiter-Glo ATP luminescence, 48 h; series mostly up to 45.8 µM; also: nearly all actives have a fitted effect of over 30% in size
In short: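 We plated 500 myeloma cells per well, pinned in MIPE 4.0 compounds, and incubated for 48 hours at 37C. ATP was then quantified with CellTiter-Glo, with DMSO and media-only wells defining 100% and 0%.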

[3] = Quantitative High-Throughput drug screen in 47 multiple myeloma cell lines against the NCATS MIPE library collection: KMS28BM_JCRB cell viability assay (AID 1919874); conditions: CellTiter-Glo ATP, 48 h; series mostly up to 45.8 µM; also: nearly all actives have a fitted effect of over 35% in size; also: potency is read from the fitted curve at half-maximal effect
In short: as §1

[4] = Quantitative High-Throughput drug screen in 47 multiple myeloma cell lines against the NCATS MIPE library collection: KMS11_JCRBsus cell viability assay (AID 1919873); conditions: KMS11 myeloma viability, CellTiter-Glo ATP luminescence, 48 h; series mostly up to 45.8 µM; also: nearly all actives have a fitted effect of over 50% in size; also: potency is read from the fitted curve at half-maximal effect
In short: as §1

[5] = Quantitative High-Throughput drug screen in 47 multiple myeloma cell lines against the NCATS MIPE library collection: RPMI8226_ATCC cell viability assay (AID 1919871); conditions: RPMI8226 myeloma viability, CellTiter-Glo ATP luminescence, 48 h; series mostly up to 45.8 µM; also: nearly all actives have a fitted effect of over 30% in size; also: potency is read from the fitted curve at half-maximal effect
In short: as §1

[6] = target: Cytochrome P450 2D6 (Homo sapiens) (UniProt P10635); assay: qHTS for inhibitors of CYP2D6 against the NCATS DSHEA and TCM libraries (AID 1919972); conditions: CYP2D6 enzymatic inhibition, luminescence qHTS; series mostly up to 34.1 µM; also: potency is read from the fitted curve at half-maximal effect
Sequence of Cytochrome P450 2D6 (Homo sapiens) (P10635 whole entry, looked up): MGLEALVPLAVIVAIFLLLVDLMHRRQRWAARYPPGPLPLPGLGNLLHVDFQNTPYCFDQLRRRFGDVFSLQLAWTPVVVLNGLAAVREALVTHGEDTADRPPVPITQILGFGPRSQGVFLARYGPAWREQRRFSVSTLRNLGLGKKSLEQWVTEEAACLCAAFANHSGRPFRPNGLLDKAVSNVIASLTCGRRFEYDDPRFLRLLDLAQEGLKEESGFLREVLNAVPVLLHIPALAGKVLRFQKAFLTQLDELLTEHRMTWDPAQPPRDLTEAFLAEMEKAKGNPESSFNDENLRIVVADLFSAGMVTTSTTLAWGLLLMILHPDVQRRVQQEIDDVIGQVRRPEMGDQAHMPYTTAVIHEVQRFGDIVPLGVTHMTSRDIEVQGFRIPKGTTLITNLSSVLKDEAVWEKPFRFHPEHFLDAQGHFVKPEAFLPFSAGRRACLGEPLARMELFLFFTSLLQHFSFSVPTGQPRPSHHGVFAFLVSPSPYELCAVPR
In short: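 Steps: enzyme plus luciferin substrate dispensed; test substances pinned; 15 min RT; 1x NADPH regenerating solution added, 30–45 min RT protected from light; detection reagent, 30 min RT; luminescence measured. Minus-enzyme wells as background.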

[7] = target: Cytochrome P450 2C9 (Homo sapiens) (UniProt P11712); assay: qHTS for inhibitors of CYP2C9 against the NCATS DSHEA and TCM libraries (AID 1919973); conditions: recombinant CYP2C9 enzyme activity, luminescence; series mostly up to 34.1 µM;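 also: luminogenic pro-luciferin CYP2C9 substrate turned into luciferin with NADPH regeneration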
Sequence of Cytochrome P450 2C9 (Homo sapiens) (P11712 whole entry, looked up): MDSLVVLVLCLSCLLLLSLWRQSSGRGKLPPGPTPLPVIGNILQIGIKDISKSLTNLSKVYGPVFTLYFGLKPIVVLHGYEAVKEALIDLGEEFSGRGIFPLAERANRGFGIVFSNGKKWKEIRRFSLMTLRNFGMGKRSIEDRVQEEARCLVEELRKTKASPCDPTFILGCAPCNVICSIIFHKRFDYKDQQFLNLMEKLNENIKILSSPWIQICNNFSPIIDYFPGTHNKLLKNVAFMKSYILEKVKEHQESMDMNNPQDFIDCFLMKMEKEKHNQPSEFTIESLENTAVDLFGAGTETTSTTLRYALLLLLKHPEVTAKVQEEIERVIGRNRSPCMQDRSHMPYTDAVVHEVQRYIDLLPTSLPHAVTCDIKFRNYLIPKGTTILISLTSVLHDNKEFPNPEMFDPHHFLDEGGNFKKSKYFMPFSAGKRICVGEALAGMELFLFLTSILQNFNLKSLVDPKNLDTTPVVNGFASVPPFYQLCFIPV
In short: (§2)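 Light output from converted D-luciferin reports remaining CYP activity. Compounds preincubate with enzyme and substrate for 15 min; NADPH regeneration (1x final) runs the reaction for 30-45 min.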

[8] = target: Cytochrome P450 2C19 (Homo sapiens) (UniProt P33261); assay: qHTS for inhibitors of CYP2C19 against the NCATS DSHEA and TCM libraries (AID 1919974); conditions: CYP2C19 enzyme inhibition, luminescence qHTS; series mostly up to 34.1 µM;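 also: luminescence from luciferin released by CYP2C19 oxidation of a pro-luciferin substrate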
Sequence of Cytochrome P450 2C19 (Homo sapiens) (P33261 whole entry, looked up): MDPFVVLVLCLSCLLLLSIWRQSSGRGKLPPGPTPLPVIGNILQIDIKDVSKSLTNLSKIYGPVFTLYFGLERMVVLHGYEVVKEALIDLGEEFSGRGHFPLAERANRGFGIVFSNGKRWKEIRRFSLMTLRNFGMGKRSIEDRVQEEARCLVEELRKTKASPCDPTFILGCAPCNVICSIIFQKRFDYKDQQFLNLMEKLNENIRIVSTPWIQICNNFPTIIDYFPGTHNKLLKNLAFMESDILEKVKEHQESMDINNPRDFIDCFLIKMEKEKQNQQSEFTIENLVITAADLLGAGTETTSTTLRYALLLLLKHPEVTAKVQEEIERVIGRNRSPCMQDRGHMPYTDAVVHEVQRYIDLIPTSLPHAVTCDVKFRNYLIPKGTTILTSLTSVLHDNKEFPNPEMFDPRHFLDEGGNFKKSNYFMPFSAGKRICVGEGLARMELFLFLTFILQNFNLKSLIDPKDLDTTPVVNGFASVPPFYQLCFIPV
In short: as §2

[9] = KB-3-1 P-gp reporter qHTS against the NCATS DSHEA and TCM libraries (AID 1919975); conditions: KB-3-1 parental cells, CellTiter-Glo luminescence viability, 72 h; series mostly up to 26.1 µM; also: potency is read from the fitted curve at half-maximal effect
In short: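 Parental KB-3-1 cells, 500 cells/well, in DMEM with 10% FBS, exposed 72 h at 37 C to compounds in concentration-response. Viability read by CellTiter-Glo luminescence after 30 min at room temperature.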

## CCCCCCNC(=O)n1cc(F)c(=O)[nH]c1=O
[1]
  Potency: inactive
[2]
  Potency: inactive
[3]
  Potency: inactive

## CC1=C(C(=O)O)N2C(=O)[C@@H](NC(=O)C(N)c3ccccc3)[C@H]2SC1 (stereo not given in full)
[1]
  Potency: inactive
[2]
  Potency: inactive
[4]
  Potency: inactive
[3]
  Potency: inactive

## CC[C@H](C)C(=O)O[C@H]1C[C@@H](C)C=C2C=C[C@H](C)[C@H](CC[C@@H]3C[C@@H](O)CC(=O)O3)[C@H]21
[1]
  Potency: inactive
[4]
  Potency: 20.9 µM (active)
[3]
  Potency: 23.5 µM (active)

## CC[C@H](NC(C)C)[C@H](O)c1ccc(O)c2[nH]c(=O)ccc12
[1]
  Potency: inactive
[2]
  Potency: inactive
[3]
  Potency: inactive

## O=NN(CCCl)C(=O)NC1CCCCC1
[1]
  Potency: inactive
[4]
  Potency: inactive
[3]
  Potency: inactive

## Cc1nnc(NS(=O)(=O)c2ccc(N)cc2)s1
[1]
  Potency: 1.18 µM (active)
[4]
  Potency: 9.35 µM (active)
[3]
  Potency: 4.18 µM (active)

## CC(=O)[C@H]1CC[C@H]2[C@@H]3CC=C4C[C@@H](O)CC[C@]4(C)[C@H]3CC[C@]12C
[1]
  Potency: inactive
[2]
  Potency: inactive
[4]
  Potency: inactive
[3]
  Potency: inactive

## COc1cc2c(Nc3ccc(Br)cc3F)ncnc2cc1OCC1CCN(C)CC1
[5]
  Potency: 23.5 µM (active)

## CCOC(=O)c1ccc(OC(=O)CCCCCN=C(N)N)cc1
[1]
  Potency: inactive
[2]
  Potency: inactive
[4]
  Potency: inactive
[3]
  Potency: inactive

## COc1ccc(-c2ccc3cc(C(=O)O)ccc3c2)cc1C12CC3CC(CC(C3)C1)C2
[5]
  Potency: 0.833 µM (active)
[2]
  Potency: inactive
[4]
  Potency: inactive

## CN1CCN(c2c(F)cc3c(=O)c(C(=O)O)cn(CCF)c3c2F)CC1
[1]
  Potency: inactive
[2]
  Potency: inactive
[3]
  Potency: inactive

## COc1ccc(C(=O)CC(=O)c2ccc(C(C)(C)C)cc2)cc1
[1]
  Potency: 0.935 µM (active)
[4]
  Potency: inactive
[3]
  Potency: 7.43 µM (active)

## Cc1ncc([N+](=O)[O-])n1CCO
[1]
  Potency: inactive
[2]
  Potency: inactive
[3]
  Potency: inactive

## CCCCOc1ccc(CC(=O)NO)cc1
[1]
  Potency: inactive
[3]
  Potency: inactive

## CN1CCCC(n2nc(Cc3ccc(Cl)cc3)c3ccccc3c2=O)CC1 (stereo not given)
[1]
  Potency: 3.32 µM (active)
[4]
  Potency: 1.32 µM (active)
[3]
  Potency: 0.372 µM (active)

## COc1ccc2cc3[n+](cc2c1OC)CCc1cc2c(cc1-3)OCO2
[1]
  Potency: 11.8 µM (active)
[4]
  Potency: 3.32 µM (active)
[6]
  Potency: 2.24 µM (active)
[7]
  outcome: inactive
[8]
  Potency: inactive
[9]
  Potency: 2 µM (active)

## C[C@@H](NCCCc1cccc(C(F)(F)F)c1)c1cccc2ccccc12
[1]
  Potency: inactive
[2]
  Potency: inactive
[4]
  Potency: inactive
[3]
  Potency: inactive

## CC(=O)[C@H]1CC[C@H]2[C@@H]3CCC4=CC(=O)CC[C@]4(C)[C@H]3CC[C@]12C
[4]
  Potency: 18.7 µM (active)
[3]
  Potency: 16.6 µM (active)

## CCN(CC)CC#CCOC(=O)C(O)(c1ccccc1)C1CCCCC1 (stereo not given)
[2]
  Potency: inactive

## O=C(NCC1CN(c2ccc(N3CCOCC3=O)cc2)C(=O)O1)c1ccc(Cl)s1 (stereo not given)
[5]
  Potency: inactive
[2]
  Potency: inactive
[3]
  Potency: inactive

## COC(=O)Nc1nc2ccc(S(=O)c3ccccc3)cc2[nH]1 (stereo not given)
[4]
  Potency: 8.33 µM (active)

## NC(=O)c1ccc2[nH]ccc2c1
[5]
  Potency: inactive
[2]
  Potency: inactive
[4]
  Potency: inactive
[3]
  Potency: inactive

## O=C(N[C@H](CO)[C@H](O)c1ccc([N+](=O)[O-])cc1)C(Cl)Cl
[2]
  Potency: inactive
[4]
  Potency: inactive
[3]
  Potency: inactive

## NC(=O)c1cccnc1
[4]
  Potency: inactive
[3]
  Potency: inactive

## CC(=O)CC(c1ccccc1)c1c(O)c2ccccc2oc1=O (stereo not given)
[5]
  Potency: inactive
[4]
  Potency: inactive
[3]
  Potency: inactive

## NS(=O)(=O)c1cc2c(cc1Cl)NC(C(Cl)Cl)NS2(=O)=O (stereo not given)
[5]
  Potency: inactive
[2]
  Potency: inactive
[4]
  Potency: inactive
[3]
  Potency: inactive

## CCC(C)(C)c1ccc(CC(C)CN2C[C@@H](C)O[C@@H](C)C2)cc1 (stereo not given in full)
[2]
  Potency: inactive

## Cc1cccc(Nc2ccncc2S(=O)(=O)NC(=O)NC(C)C)c1
[2]
  Potency: inactive

Reference: PubChem BioAssay (NCATS)
